Results filed as inconclusive are left out. The source made the active and inactive calls. Unless noted, calls come from the whole dose curve; as a rule, active = well fitted curve in the direction sought with a large enough effect in the repeat runs; inconclusive = weak or mixed curves; inactive = no such curve, though single readings can be large; an effect the other way counts as inactive or inconclusive.
Experiments:
[1] = qHTS assay to identify small molecule antagonists of the glucocorticoid receptor (GR) signaling pathway - cell viability counter screen (AID 720693); settings: GR-bla HeLa viability, CellTiter-Glo luminescence, 18 h, with 5 nM dexamethasone present; series mostly up to 58.5 µM; note: nearly all actives have a fitted effect of over 55% in size
[2] = qHTS assay for identifying genotoxic compounds that show differential cytotoxicity against isogenic chicken DT40 cell lines with known DNA damage response pathways - wild type cell line (AID 743012); settings: DT40 wild type chicken cells viability, CellTiter-Glo, 40 h; series mostly up to 68.4 µM; note: nearly all actives have a fitted effect of over 60% in size; note: potency is the fitted concentration of half-maximal effect
Summary of the method: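 Cells (DT40 wild type, 300/well) are treated with DMSO-dissolved compounds after a ~0.5 h pre-incubation and kept 40 h at 37 C/5% CO2. Viability is then measured by CellTiter-Glo luminescence following 30 min at room temperature.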

[3] = qHTS assay for identifying genotoxic compounds that show differential cytotoxicity against isogenic chicken DT40 cell lines with known DNA damage response pathways - Rev3 mutant cell line (AID 743014); settings: chicken DT40 Rev3-/- viability, CellTiter-Glo, 40 h; series mostly up to 68.4 µM; note: nearly all actives have a fitted effect of over 55% in size; note: potency is the fitted concentration of half-maximal effect
[4] = qHTS assay for identifying genotoxic compounds that show differential cytotoxicity against isogenic chicken DT40 cell lines with known DNA damage response pathways - Rad54/Ku70 mutant cell line (AID 743015); settings: DT40 Rad54/Ku70 mutant viability, CellTiter-Glo, 40 h; series mostly up to 66.8 µM; note: nearly all actives have a fitted effect of over 60% in size; note: potency is the fitted concentration of half-maximal effect
[5] = qHTS assay to identify small molecule antagonists of the androgen receptor (AR) signaling pathway - cell viability counter screen (AID 743033; note: nearly all actives have a fitted effect of over 45% in size); settings: AR-bla HEK293 viability, CellTiter-Glo luminescence, 16 h; series mostly up to 58.5 µM
[6] = biological target: Androgen receptor (Homo sapiens) (UniProt P10275); assay: qHTS assay to identify small molecule agonists of the androgen receptor (AR) signaling pathway using the MDA cell line (AID 743040; note: nearly all actives have a fitted effect of over 20% in size); settings: MDA-kb2 AR-luc cells, MMTV luciferase, 16 h, active compounds read high; series mostly up to 70.3 µM
Summary of the method: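 After a 5 h incubation at 37C and 0% CO2, MDA-kb2 reporter cells were dosed with compounds in DMSO and kept 16 h under the same conditions. Luciferase activity was then read as luminescence with ONE-Glo.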

[7] = qHTS assay to identify small molecule antagonists of the androgen receptor (AR) signaling pathway using the MDA cell line - cell viability counter screen (AID 743041; note: nearly all actives have a fitted effect of over 45% in size); settings: MDA-kb2 viability, CellTiter-Fluor, 16 h, cells co-treated with R1881 androgen agonist; series mostly up to 70.3 µM
Summary of the method: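 R1881-driven MDA-kb2 AR-luc cells, 3,000/well, were dosed with library compounds for 16 h; cell health came from CellTiter-Fluor fluorescence in the reporter wells.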

[8] = biological target: Androgen receptor (Homo sapiens) (UniProt P10275); assay: qHTS assay to identify small molecule antagonists of the androgen receptor (AR) signaling pathway using the MDA cell line (AID 743042; note: nearly all actives have a fitted effect of over 55% in size); settings: MDA-kb2 AR-luc, MMTV luciferase, R1881 antagonist, 16 h; series mostly up to 70.3 µM
Summary of the method: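 Antagonist mode: compounds plus R1881 agonist added to MDA-kb2 AR-luc cells, incubated 16 h at 37C. Luciferase reporter luminescence quantified, with multiplexed CellTiter-Fluor readout for cell viability.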

[9] = qHTS assay to identify small molecule antagonists of the thyroid receptor (TR) signaling pathway (AID 743065); settings: GH3.TRE-Luc, T3-stimulated luciferase inhibition, 23.5 h; series mostly up to 70.3 µM; note: nearly all actives have a fitted effect of over 55% in size
Summary of the method: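 Antagonism measured as loss of luciferase signal in GH3 cells stably carrying a TRE-luciferase reporter, co-treated with compound and T3 (1 nM final) for 23.5 h at 37 C. Viability was read in the same well by CellTiter-Fluor.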

[10] = test system: thyroid hormone receptor (rat, GH3 cells); assay: qHTS assay to identify small molecule agonists of the thyroid receptor (TR) signaling pathway (AID 743066; calls by dose curve; note: potency is the fitted concentration of half-maximal effect); settings: GH3.TRE-Luc cells, TR agonist luciferase, 24 h; series mostly up to 83.9 µM
[11] = qHTS assay to identify small molecule antagonists of the estrogen receptor alpha (ER-alpha) signaling pathway - cell viability counter screen (AID 743074; calls by dose curve;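 note: HEK293 cells carrying ER-alpha-UAS-bla reporter stimulated with 17beta-estradiol; nearly all actives have a fitted effect of over 45% in size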); settings: ERalpha-bla HEK293 viability, CellTiter-Glo luminescence, 18 h; series mostly up to 69.4 µM
[12] = qHTS assay to identify small molecule antagonists of the estrogen receptor alpha (ER-alpha) signaling pathway using the BG1 cell line - cell viability counter screen (AID 743081); settings: BG1Luc4E2 viability, CellTiter-Fluor, 22 h; series mostly up to 70.3 µM;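 note: compound given together with 17beta-estradiol as the ER stimulus; nearly all actives have a fitted effect of over 45% in size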
Aromatase (Homo sapiens) = Aromatase (Homo sapiens) (UniProt P11511); assay: qHTS assay to identify aromatase inhibitors (AID 743083); settings: MCF-7 aro ERE, testosterone-driven ERE luciferase, 24 h; series mostly up to 70.3 µM; note: nearly all actives have a fitted effect of over 55% in size
[13] = qHTS assay to identify small molecule antagonists of the thyroid receptor (TR) signaling pathway - cell viability counter screen (AID 743064); settings: GH3.TRE-Luc viability, CellTiter-Fluor, 24 h; series mostly up to 70.3 µM; note: nearly all actives have a fitted effect of over 50% in size
Summary of the method: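 GH3.TRE-Luc rat pituitary cells dosed after 4 hr plating, co-stimulated with T3 at 1 nM final, incubated 23.5 h at 37 C. Viability measured in the same wells by CellTiter-Fluor fluorescence after 30 min further at 37 C.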

[14] = biological target: Estrogen receptor (Homo sapiens) (UniProt P03372); assay: qHTS assay to identify small molecule antagonists of the estrogen receptor alpha (ER-alpha) signaling pathway (AID 743069; active = well fitted curve in the direction sought with a large enough effect in the signal ratio in the repeat runs, not every such curve was filed as active; the % refers to the signal ratio); settings: HEK293 ER-alpha-UAS-bla, beta-lactamase ratio, antagonist mode; series mostly up to 69.4 µM
Summary of the method: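 Compound effects are measured against 17beta-estradiol stimulation in HEK293 cells with a UAS-controlled beta-lactamase reporter for ER-alpha. Exposure lasts 18 hr at 37C; LiveBLAzer B/G FRET substrate follows for 2 hr at room temperature.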

[15] = biological target: Estrogen receptor (Homo sapiens) (UniProt P03372); assay: qHTS assay to identify small molecule agonists of the estrogen receptor alpha (ER-alpha) signaling pathway (AID 743075; calls by dose curve); settings: HEK293 ER-alpha-UAS-bla, beta-lactamase FRET ratio, 18 h; series mostly up to 70.1 µM
[16] = biological target: Estrogen receptor (Homo sapiens) (UniProt P03372); assay: qHTS assay to identify small molecule agonists of the estrogen receptor alpha (ER-alpha) signaling pathway using the BG1 cell line (AID 743079); settings: BG1Luc4E2 cells, ERE-luciferase agonist, 22 h; series mostly up to 70.3 µM; note: nearly all actives have a fitted effect of over 20% in size
[17] = qHTS assay to identify small molecule antagonists of the estrogen receptor alpha (ER-alpha) signaling pathway using the BG1 cell line (AID 743080; calls by dose curve;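 note: BG1 cells stimulated with 17beta-estradiol alongside compound; nearly all actives have a fitted effect of over 25% in size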); settings: BG1Luc4E2 ERE-luciferase antagonist mode, luminescence; series mostly up to 70.3 µM
Summary of the method: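 Luminescence from a 4×ERE-luciferase reporter in BG1-Luc-4E2 cells served as read-out. Cells, pre-cultured 5 days in stripped-serum phenol-red-free medium, were exposed to compound with 17beta-estradiol co-stimulation for 21.5 h at 37 C.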

[18] = biological target: Androgen receptor (Homo sapiens) (UniProt P10275); assay: qHTS assay to identify small molecule antagonists of the androgen receptor (AR) signaling pathway (AID 743035; active = well fitted inhibition curve with a large enough effect in the signal ratio in the repeat runs, not every such curve was filed as active; the % refers to the signal ratio); settings: HEK293 AR-UAS-bla, R1881-stimulated, beta-lactamase FRET, 16 h; series mostly up to 58.5 µM
Summary of the method: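 Antagonism is scored as loss of R1881-driven beta-lactamase reporter expression in HEK293 cells carrying the reporter under a UAS element, after 16 h co-treatment at 37C and a 2 h room-temperature FRET substrate read.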

[19] = biological target: Androgen receptor (Homo sapiens) (UniProt P10275); assay: qHTS assay to identify small molecule agonists of the androgen receptor (AR) signaling pathway (AID 743036; active = well fitted activation curve with a large enough effect in the signal ratio in the repeat runs, with a control signal flat, not every such curve was filed as active; the % refers to the signal ratio); settings: HEK293 AR-UAS-bla GripTite, beta-lactamase FRET ratio, 16 h; series mostly up to 62.4 µM
Summary of the method: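 AR-UAS-bla HEK293 cells, plated 4 h before dosing, were treated with compound for 16 h at 37C. beta-Lactamase reporter read after 2 h with LiveBLAzer B/G FRET substrate at room temperature.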

Measured: Potency

Sequence of Androgen receptor (Homo sapiens) (P10275 whole entry, looked up): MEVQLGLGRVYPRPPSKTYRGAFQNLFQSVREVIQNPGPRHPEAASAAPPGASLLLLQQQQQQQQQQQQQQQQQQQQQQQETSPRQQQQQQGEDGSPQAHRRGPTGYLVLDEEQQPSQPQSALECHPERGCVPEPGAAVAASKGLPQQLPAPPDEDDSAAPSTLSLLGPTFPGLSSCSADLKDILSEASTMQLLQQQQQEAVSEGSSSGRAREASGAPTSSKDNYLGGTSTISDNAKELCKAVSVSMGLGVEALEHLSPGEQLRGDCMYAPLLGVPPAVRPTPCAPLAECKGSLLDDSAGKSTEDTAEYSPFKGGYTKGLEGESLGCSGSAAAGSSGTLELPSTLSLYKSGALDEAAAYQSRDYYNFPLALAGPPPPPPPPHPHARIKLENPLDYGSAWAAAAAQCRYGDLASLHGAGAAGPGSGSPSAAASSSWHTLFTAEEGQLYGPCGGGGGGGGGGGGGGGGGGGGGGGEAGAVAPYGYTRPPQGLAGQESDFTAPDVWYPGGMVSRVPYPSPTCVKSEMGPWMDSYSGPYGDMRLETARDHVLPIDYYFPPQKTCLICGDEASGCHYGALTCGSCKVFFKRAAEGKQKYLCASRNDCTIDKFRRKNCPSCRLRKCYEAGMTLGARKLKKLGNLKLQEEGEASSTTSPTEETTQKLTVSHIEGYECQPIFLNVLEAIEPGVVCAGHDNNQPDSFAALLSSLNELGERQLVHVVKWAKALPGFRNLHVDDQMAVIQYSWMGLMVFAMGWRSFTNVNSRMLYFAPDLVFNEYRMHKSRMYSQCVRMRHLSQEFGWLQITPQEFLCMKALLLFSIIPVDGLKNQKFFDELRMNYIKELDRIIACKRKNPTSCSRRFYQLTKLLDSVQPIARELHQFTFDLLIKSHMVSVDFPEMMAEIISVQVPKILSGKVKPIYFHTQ
Sequence of Estrogen receptor (Homo sapiens) (P03372 whole entry, looked up): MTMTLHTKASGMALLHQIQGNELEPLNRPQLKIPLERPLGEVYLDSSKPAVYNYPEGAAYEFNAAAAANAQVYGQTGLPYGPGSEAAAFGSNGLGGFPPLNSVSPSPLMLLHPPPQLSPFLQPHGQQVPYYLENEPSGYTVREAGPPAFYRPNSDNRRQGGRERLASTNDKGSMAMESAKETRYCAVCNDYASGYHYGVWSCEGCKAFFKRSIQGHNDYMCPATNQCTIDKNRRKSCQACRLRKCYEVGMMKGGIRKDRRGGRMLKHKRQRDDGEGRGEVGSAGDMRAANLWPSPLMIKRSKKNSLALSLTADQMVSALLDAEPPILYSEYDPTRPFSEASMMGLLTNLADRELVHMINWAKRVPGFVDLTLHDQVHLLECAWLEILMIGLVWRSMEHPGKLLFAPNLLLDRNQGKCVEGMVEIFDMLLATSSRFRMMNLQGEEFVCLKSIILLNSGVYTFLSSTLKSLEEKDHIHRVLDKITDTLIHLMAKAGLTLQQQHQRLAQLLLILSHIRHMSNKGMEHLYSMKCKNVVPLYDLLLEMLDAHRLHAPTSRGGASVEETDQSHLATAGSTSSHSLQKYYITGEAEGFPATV
Sequence of Aromatase (Homo sapiens) (P11511 whole entry, looked up): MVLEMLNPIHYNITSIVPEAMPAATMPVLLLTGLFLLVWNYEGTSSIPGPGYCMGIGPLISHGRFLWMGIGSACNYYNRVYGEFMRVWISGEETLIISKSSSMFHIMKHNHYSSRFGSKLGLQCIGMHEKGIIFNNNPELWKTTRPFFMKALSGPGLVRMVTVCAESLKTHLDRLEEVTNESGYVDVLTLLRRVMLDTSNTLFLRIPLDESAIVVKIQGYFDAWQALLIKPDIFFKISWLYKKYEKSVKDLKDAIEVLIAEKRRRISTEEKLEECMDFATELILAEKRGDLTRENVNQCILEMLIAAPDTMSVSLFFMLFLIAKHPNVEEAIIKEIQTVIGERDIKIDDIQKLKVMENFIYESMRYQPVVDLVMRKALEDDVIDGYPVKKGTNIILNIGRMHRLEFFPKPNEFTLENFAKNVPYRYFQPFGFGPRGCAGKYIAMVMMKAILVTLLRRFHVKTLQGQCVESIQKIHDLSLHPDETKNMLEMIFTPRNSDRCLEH

O=c1[nH]c(=O)c2ccccc2o1
not listed: [13] | [14] | [15] | [16] | [17] | [18] | [19]
inactive: all other assays above

O=[Si]=O
not listed: [6] | [8] | [18] | [19]
inactive: all other assays above

COc1ccc(/C=N/NC(=O)c2ccncc2)cc1OC
inactive: all assays above

COC(=O)CCC(=O)O
not listed: [6] | [8] | [18] | [19]
inactive: all other assays above

O=C(O)/C=C/c1ccccc1
not listed: [6] | [8] | [18] | [19]
inactive: all other assays above

COc1cccc2sc(N)nc12
not listed: [6] | [14] | [18] | [19]
inactive: all other assays above

Nc1ccnc(=O)[nH]1
not listed: [13] | [14] | [17]
inactive: all other assays above

O=C(O)c1ccccc1C(=O)OCc1ccccc1
not listed: [11] | [17] | [18]
inactive: all other assays above

O=C(COCCOCCOCC(=O)Nc1c(I)cc(I)c(C(=O)O)c1I)Nc1c(I)cc(I)c(C(=O)O)c1I
not listed: [6] | [8] | [18] | [19]
inactive: all other assays above

OC(CCN1CCCCC1)(c1ccccc1)c1ccccc1
active: [2] 13.3 µM | [3] 23.7 µM | [4] 21.1 µM
not listed: [7] | [9] | [12] | [13] | [14]
inactive: all other assays above

Cc1ncc([N+](=O)[O-])n1CC(O)CCl (configuration not stated)
not listed: [13] | [14] | [15] | [16] | [17] | [19]
inactive: all other assays above

NS(=O)(=O)c1ccc(Cl)c(S(N)(=O)=O)c1
not listed: [6] | [8] | [18] | [19]
inactive: all other assays above

CCCOCCOCCOCCO
not listed: [14] | [17] | [19]
inactive: all other assays above

COCC(=O)Nc1c(I)c(C(=O)NCC(O)CO)c(I)c(C(=O)N(C)CC(O)CO)c1I (configuration not stated)
not listed: [13] | [17]
inactive: all other assays above

CC1CCC(C(C)(C)S)C(=O)C1 (configuration not stated)
not listed: [6] | [8] | [18] | [19]
inactive: all other assays above

CCNC(=O)/C=C/c1cccc(Br)c1
inactive: [1] | [2] | [3] | [4] | [5] | [6] | [7] | [13] | [11] | [12] | Aromatase (Homo sapiens)

CC(C)CCO
not listed: [6] | [8] | [18] | [19]
inactive: all other assays above

C=CCOCC(O)CCl (configuration not stated)
not listed: [13]
inactive: all other assays above

CC(C)C(=O)c1ccccc1
not listed: [6] | [8] | [18] | [19]
inactive: all other assays above

Cc1ccccc1OCC1CO1 (configuration not stated)
not listed: [6] | [8] | [18] | [19]
inactive: all other assays above

O=C(O)c1ccccc1C(=O)Nc1ccc(S(=O)(=O)Nc2nccs2)cc1
not listed: [13] | [14] | [15] | [16] | [17]
inactive: all other assays above

CC(=O)OC(C(=O)c1ccccc1)c1ccccc1 (configuration not stated)
not listed: [13] | [16] | [17]
inactive: all other assays above

CCCCC[Si](OCC)(OCC)OCC
not listed: [9] | [10] | [14] | [15] | [16] | [17] | [18]
inactive: all other assays above

O=CN1CCOCC1
not listed: [17] | [18]
inactive: all other assays above

C1=C\CC/C=C\CC/1
not listed: [6] | [8] | [18] | [19]
inactive: all other assays above

CCCCCCCCCCC
active: [10] 54.5 µM
inactive: all other assays above

CC(C)COC(=O)CC(C(=O)OCC(C)C)S(=O)(=O)O (configuration not stated)
not listed: [6] | [8] | [18] | [19]
inactive: all other assays above

NCCc1ccn[nH]1
not listed: [9] | [10] | [13]
inactive: all other assays above

COC(OC)C(C)c1ccccc1 (configuration not stated)
inactive: all assays above

CCCCCCCCCCCCCCCCI
not listed: [14] | [15] | [16] | [17]
inactive: all other assays above

Nc1ccc(S(=O)(=O)Nc2ccccn2)cc1
not listed: [9] | [10] | [13] | [14] | [19]
inactive: all other assays above

CC(=O)N(CC(O)CO)c1c(I)c(C(=O)NCC(O)CO)c(I)c(C(=O)NCC(O)CO)c1I (configuration not stated)
not listed: [6] | [8] | [18] | [19]
inactive: all other assays above

CCCO
not listed: [6] | [8] | [18] | [19]
inactive: all other assays above

Cn1c(=O)c2c(ncn2CC2OCCO2)n(C)c1=O
not listed: [14] | [15] | [16] | [17]
inactive: all other assays above

CNC(=O)NC
inactive: all assays above

Source: PubChem BioAssay (Tox21)
